Among the data in PubChem BioAssay (NCI) are growth values, retold here.

Common to all, as to experiment: NCI-60 one-dose screen, 48 h (100 = growth as untreated, 0 = no growth, -100 = all killed)
Conditions in all cases: 10 µM unless noted

Test [1] has as its system HCT-15 colon.
The test system of test [2] is HT29 colon.
For test [3], the system named is SNB-75 CNS.
The subject of test [4] is SNB-19 CNS.
The subject of test [5] is U251 CNS.
The test system of test [6] is PC-3 prostate.
Test [7] has as its system SK-MEL-5 melanoma.
The subject of test [8] is UACC-62 melanoma.
Test [9] has as its system LOX IMVI melanoma.
Test [10] concerns SK-MEL-28 melanoma.
In test [11] the test system is SK-MEL-2 melanoma.
Test [12] concerns EKVX NSCLC.
For test [13], the system named is SN12C renal.
The test system of test [14] is UO-31 renal.
Test [15] has as its system TK-10 renal.
Test [16] deals with ACHN renal.
Test [17] deals with CAKI-1 renal.
Test [18] deals with A498 renal.
Test [19] deals with CCRF-CEM leukemia.
Test [20] has as its system MOLT-4 leukemia.

SMILES strings stand for the structures. Compounds without any hit were thinned out: in the full panel of roughly 83,000, 20% have a hit.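 Single-dose data. Exposure time 48 hours. Values below 10 considered active.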 A number with no mark means an inactive call. Active and inactive are the calls of the source.

As to `COc1cc(C=O)ccc1Oc1ccc([N+](=O)[O-])cc1[N+](=O)[O-]`, the growth was 108% in test [1]; 108% in test [2]; 93.1% in test [3]; 90.3% in test [4]; 93.2% in [5]; 94.4% in test [6]. Also, the growth in test [7] was 98.6%; in test [8], 82.3%; in [9] it was 82%; in test [10] it was 107%; in test [11], 96.9%; in test [12], 105%. Also, the growth in [13] was 99.8%; in test [14], 83.3%; in test [15], 106%; in test [16], 106%; in [17], 107%; in test [18], 95.2%. Moreover, the growth in test [19] was 82.9%; in [20] it was 100%.

Turning to `COc1cc(N=Nc2ccc(O)c3ncccc23)c2ncccc2c1`, the growth in [1] is 27.5%; in test [2] it was 44.5%; in test [3] it was 41.9%; in test [4], 47.6%; in test [5], 16.5%; in test [6] it was 32.4%. The growth was 43.1% in test [7]; 6.71% (active) in test [8]; 4.79% (active) in [9]; 42% in [10]; 61.3% in test [11]; 65.8% in test [12]. For the same molecule, the growth in test [13] is 68.6%; in test [14] it was 16.6%; in test [15], 69.2%; in [16], 4.47% (active); in [17], 17.3%; in test [18] it was 74.9%. Also, the growth in test [19] is 5% (active); in [20], 6.75% (active).

`CC1(C)C(N)=Nc2cc(OCCCN3Cc4ccc(OCCc5cn(CC(=O)N6CCC(CCN7CCCC7)CC6)nn5)cc4C3)c(OCC3CC3)cc21`: the growth in test [1] is 97.2%; in test [2], 74.2%; in [3] it was 93.8%; in test [4] it was 104%; in test [5] it was 97.7%; in [6], 84.5%. In addition, the growth in test [7] was 103%; in [8], 98.6%; in test [9] it was 100%; in test [10], 108%; in test [11], 109%; in test [12], 101%. The growth in [13] was 96.1%; in test [14], 90.8%; in [15] it was 100%; in test [16], 103%; in test [17], 91.2%; in test [18] it was 104%. The growth is 96.2% in test [19] and 99.9% in [20].

Take `COc1cc(F)c(/C=C/c2cc(/C=C/c3cc(OC)c(OC)cc3F)n(-c3cc(F)cc(F)c3)n2)cc1OC`: the growth is 11.5% in [1]; 22.9% in test [2]; 105% in test [3]; 56.7% in test [4]; -1.48% (active) in test [5]; 10.4% in [6]. The growth in [7] is 23.6%; in test [8], 26.8%; in test [9] it was 18.6%; in test [10], -28.1% (active); in test [11], 59.5%; in test [12], 57.7%. In addition, the growth in test [13] is 72.5%; in test [14] it was 85.4%; in test [15] it was 68.9%; in test [16], 117%; in [17], 98.5%; in test [18] it was 92.4%. Also, the results for the growth in [19] and in [20] were 51.9% and 71.5%, respectively.

`COc1cc(/C=C(/c2ccccc2)[N+](=O)[O-])c(OC)c2c1OCO2`: the growth was -30% (active) in test [1]; 1.28% (active) in [2]; -92.6% (active) in [3]; -17.1% (active) in test [4]; -92.9% (active) in test [5]; -50.5% (active) in [6]. In addition, the growth was -40.9% (active) in test [7]; -29.2% (active) in test [8]; -87.6% (active) in [9]; -12.1% (active) in [10]; -23% (active) in test [11]; -10.5% (active) in [12]. In addition, the growth in test [13] is -39% (active); in test [14], -100% (active); in [15], -88.1% (active); in test [16] it was -70.1% (active); in test [17] it was -65.2% (active); in [18] it was -14% (active). Further, the growth is -6.26% (active) in test [19] and -10.5% (active) in test [20].

For `CCN1CCN(C(=O)[C@]23CC[C@@H](C)[C@H](C)[C@@H]2C2=CC[C@@H]4[C@@]5(C)CCC(=O)C(C)(C)[C@@H]5CC[C@@]4(C)[C@]2(C)CC3)CC1`, the growth in [1] was 8.58% (active); in test [2], -12% (active); in test [3], -3.49% (active); in test [4], 20.9%; in [5] it was -44.9% (active); in test [6] it was 4.66% (active). In addition, the growth in test [7] was -84.1% (active); in [8], -46.1% (active); in [9] it was -85.2% (active); in test [10] it was -64.7% (active); in [11] it was 12.3%; in test [12] it was 28.4%. The growth in test [13] is 7.97% (active); in [14], -9.67% (active); in test [15] it was 18.7%; in test [16], 9.64% (active); in test [17] it was 23.8%; in [18], -17.8% (active). The growth was -8.01% (active) in [19] and -15.9% (active) in test [20].

Consider `CCCCCO/N=C\c1c2c(O)c3c(O)c(C)c4c(c3c1O)C(=O)C(C)(O/C=C\C(OC)C(C)C(OC(C)=O)C(C)C(O)C(C)C(O)C(C)/C=C\C=C(\C)C(=O)N2)O4` (stereo not given), for which the growth in test [1] is 16.1%; in [2], 2.51% (active); in test [3], 39.3%; in test [4], 33.5%; in test [5], 16.8%; in test [6], 13.1%. For the same molecule, the growth in [7] was 15.3%; in test [8] it was 24.1%; in test [9], 23.2%; in test [10], 39.5%; in test [11], -37.7% (active); in test [12] it was 27.3%. The growth in test [13] was 27.6%; in test [14], 17.8%; in [15], 38%; in test [16], 29.6%; in [17] it was 14.9%; in test [18] it was 62.9%. The growth in test [19] is 18.6%; in [20], 14.4%.

With `CCC(=O)Oc1cc(Cl)c(Cl)cc1Cl`, the growth was 103% in [1]; 103% in test [2]; 89.6% in [3]; 113% in [4]; 98.1% in test [5]; 96.4% in test [6]. In addition, the growth is 105% in test [7]; 108% in test [8]; 105% in test [9]; 104% in [10]; 103% in [11]; 102% in test [12]. Besides, the growth is 97.9% in [13]; 95.3% in [14]; 98.5% in test [15]; 101% in test [16]; 99.2% in test [17]; 83.3% in test [18]. For the same molecule, the growth was 105% in [19] and 111% in test [20].
